The source of these data is PubChem BioAssay (NCI).

Compounds without any hit were thinned out: in the full panel of roughly 83,000, 20% have a hit.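 Values shown are percent growth following 48 h exposure of cells in 96-well plates to a single concentration of compound; below 10 was considered active.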 Activity calls are given as the source filed them.

One assay deals with MDA-MB-231 breast. In words: NCI-60 one-dose screen, 48 h (100 = growth as untreated, 0 = no growth, -100 = all killed). The settings on record: 10 µM unless noted.
Take `COc1ccc(/C=C(/C(=O)N2CCCCC2)c2cc(OC)c(OC)c(OC)c2)cc1`: the growth is 41.5% (inactive).

As for `COc1ccc(OC)c(Cn2cc3c(c2)-c2oncc2CC3)c1`, the growth was 42% (inactive).

As to `COc1ccc(CN2C(=O)/C(=C\C(=O)c3ccc(OCCN4CCCCC4)cc3)c3ccccc32)cc1`, the growth is 84.8% (inactive).

For the compound `COc1ccc(/C=C2\SC(=O)N(Cc3cc(=O)oc4ccc(OC)cc34)C2=O)cc1`, the growth is 83.1% (inactive).

Regarding `O=c1oc2ccc3ccccc3c2cc1-c1ccnc2[nH]c(=S)[nH]c(=O)c12`, the growth is 87.4% (inactive).

Turning to `O=C(O)c1occ(Cl)c1Cl`, the growth was 110% (inactive).

Turning to `COc1ccc(Cn2cc3c(c2-c2ccccc2)CCc2cnoc2-3)cc1OC`, the growth was 35% (inactive).

Consider `CCCCN(CCCC)CC(O)CN(CC)CC` (stereo not given), for which the growth was 95.8% (inactive).

For `O=C(/C=C/c1c[nH]c2ccccc12)c1cc2ccccc2o1`, the growth is 84.6% (inactive).

With `COc1ccc2sc(-n3nc4nc5n(c(=O)c4c3N)-c3ccccc3Sc3ccccc3-5)nc2c1`, the growth is 47.5% (inactive).

On to `CCOC(=O)NNc1[nH]c(-c2ccc(OC)cc2)cc1C#N`, for which the growth is 89.8% (inactive).

Consider `COc1ccc(-c2cn3ccnc3c(-c3ccc4ncn(C5CCCCC5)c4c3)n2)cc1`, for which the growth is 28.9% (inactive).

Regarding `CCOC(=O)C1=NN(c2ccccc2)C2=NC(=O)/C(=C\c3cn(-c4ccccc4)nc3-c3cc4ccccc4o3)C(=O)N12`, the growth was 78.7% (inactive).

With `O=C(/C=C1\C(=O)N(Cc2ccc([N+](=O)[O-])cc2)c2ccccc21)c1ccc(OCCN2CCCCC2)cc1`, the growth is -60.8% (active).

For `NNC(=S)N1N=C(c2cc3ccccc3o2)CC1c1c[nH]c2ccccc12` (stereo not given), the growth is 41.6% (inactive).

Regarding `O=C(/C=C1\C(=O)N(Cc2ccccc2)c2ccccc21)c1ccc(OCCN2CCCCC2)cc1`, the growth was 45.9% (inactive).

On to `COc1ccc(CN2C(=O)/C(=C\C(=O)c3ccc(OCCN4CCCC4)cc3)c3ccccc32)cc1`, for which the growth is 93% (inactive).

Turning to `C[C@@H](c1ccc2c(c1)[nH]c1ccc(Cl)cc12)c1nc2ccccc2[nH]1`, the growth is 88.1% (inactive).

As for `c1ccc(-c2cn3ccnc3c(-c3ccc4ncn(C5CCCCC5)c4c3)n2)cc1`, the growth is 58.5% (inactive).

As to `C[C@@H](c1ccc2c(c1)[nH]c1ccc(Cl)cc12)c1nc2ccc(Cl)cc2[nH]1`, the growth was 60.1% (inactive).

Turning to `COc1cc(CNC(=O)CCCC/C=C/C(C)C)ccc1OCc1nnc(Nc2ccccc2F)o1`, the growth was 63.9% (inactive).

As to `Cc1c(CN(C)C)cc(C(C)C)cc1C(C)C`, the growth is 104% (inactive).

As to `O=S(=O)(O)c1ccc2c(c1)Sc1cc(S(=O)(=O)O)ccc1O2`, the growth was 101% (inactive).

Consider `COc1ccc(Cn2cc3c(c2-c2ccccc2)CCc2cnoc2-3)cc1N`, for which the growth is 15.2% (inactive).

For `COc1ccc(/C=C(/C(=O)N2CCN(c3ccc(C)cc3)CC2)c2cc(OC)c(OC)c(OC)c2)cc1N`, the growth is 33.6% (inactive).

For `C=CCN(C)C`, the growth is 97.7% (inactive).

For `CCNc1nnc(COc2ccc(CNC(=O)CCCC/C=C/C(C)C)cc2OC)o1`, the growth was 104% (inactive).

Consider `COc1ccc2oc(=O)cc(CN3C(=O)S/C(=C\c4ccc(Cl)cc4)C3=O)c2c1`, for which the growth is 108% (inactive).

Consider `CC(C)OC(=O)Nn1cnc2ccccc21`, for which the growth is 117% (inactive).

Regarding `COc1ccc(Cn2cc3c(c2-c2ccc(OC)cc2)CCc2cnoc2-3)cc1`, the growth is 8.41% (active).

Consider `COc1cc(Cn2ccc3c2-c2oncc2CC3)cc(OC)c1`, for which the growth was 44.1% (inactive).

As for `COc1cccc(Cn2cc3c(c2)-c2oncc2CC3)c1`, the growth is 5.68% (active).

Take `COc1ccc(C2=C/C(=C\c3ccc(Cl)cc3)C(=O)NN2C(=S)NN)cc1`: the growth was 96.1% (inactive).

On to `COc1ccc(Cn2cc3c(c2)-c2oncc2CC3)cc1OC`, for which the growth was 16.9% (inactive).

Turning to `COc1ccccc1Nc1nnc(COc2ccc(CNC(=O)CCCC/C=C/C(C)C)cc2OC)o1`, the growth is 99.2% (inactive).

On to `N=c1c2c(=O)n3c(nc2nc2sc4ccc(Cl)cc4n12)-c1ccccc1Sc1ccccc1-3`, for which the growth is 7.92% (active).

On to `CCCC(=O)NNc1[nH]c(-c2cc(OC)c(OC)c(OC)c2)cc1C(=O)OCC`, for which the growth was 107% (inactive).

For `COc1ccc(Cn2cc3c(c2-c2ccc(O)cc2)CCc2cnoc2-3)cc1`, the growth is 18% (inactive).

`COc1ccc(OC)c(Cn2cc3c(c2-c2ccccc2)CCc2cnoc2-3)c1`: the growth is 64.7% (inactive).

Regarding `CCCCCCCCCCCCCCCCCC1=NCCN1CS(=O)(=O)O`, the growth was -15.8% (active).

Another assay has as its system RXF 393 renal. The description is as above. As to conditions: 10 µM unless noted.
On to `COc1ccc(/C=C(/C(=O)N2CCCCC2)c2cc(OC)c(OC)c(OC)c2)cc1`, for which the growth was -1.64% (active).

Regarding `COc1ccc(OC)c(Cn2cc3c(c2)-c2oncc2CC3)c1`, the growth is 36.7% (inactive).

As for `COc1ccc(CN2C(=O)/C(=C\C(=O)c3ccc(OCCN4CCCCC4)cc3)c3ccccc32)cc1`, the growth was 61.7% (inactive).

On to `COc1ccc(/C=C2\SC(=O)N(Cc3cc(=O)oc4ccc(OC)cc34)C2=O)cc1`, for which the growth was 110% (inactive).

For the compound `O=c1oc2ccc3ccccc3c2cc1-c1ccnc2[nH]c(=S)[nH]c(=O)c12`, the growth was 118% (inactive).

Consider `O=C(O)c1occ(Cl)c1Cl`, for which the growth was 108% (inactive).

With `COc1ccc(Cn2cc3c(c2-c2ccccc2)CCc2cnoc2-3)cc1OC`, the growth was 13.1% (inactive).

With `CCCCN(CCCC)CC(O)CN(CC)CC` (stereo not given), the growth was 104% (inactive).

For the compound `O=C(/C=C/c1c[nH]c2ccccc12)c1cc2ccccc2o1`, the growth is 114% (inactive).

Regarding `COc1ccc2sc(-n3nc4nc5n(c(=O)c4c3N)-c3ccccc3Sc3ccccc3-5)nc2c1`, the growth is 93.8% (inactive).

Consider `CCOC(=O)NNc1[nH]c(-c2ccc(OC)cc2)cc1C#N`, for which the growth is 96% (inactive).

On to `COc1ccc(-c2cn3ccnc3c(-c3ccc4ncn(C5CCCCC5)c4c3)n2)cc1`, for which the growth is -8.48% (active).

With `CCOC(=O)C1=NN(c2ccccc2)C2=NC(=O)/C(=C\c3cn(-c4ccccc4)nc3-c3cc4ccccc4o3)C(=O)N12`, the growth is 124% (inactive).

In the case of `O=C(/C=C1\C(=O)N(Cc2ccc([N+](=O)[O-])cc2)c2ccccc21)c1ccc(OCCN2CCCCC2)cc1`, the growth was -90.7% (active).

Turning to `NNC(=S)N1N=C(c2cc3ccccc3o2)CC1c1c[nH]c2ccccc12` (stereo not given), the growth is 77.7% (inactive).

As for `O=C(/C=C1\C(=O)N(Cc2ccccc2)c2ccccc21)c1ccc(OCCN2CCCCC2)cc1`, the growth was 0.729% (active).

Consider `COc1ccc(CN2C(=O)/C(=C\C(=O)c3ccc(OCCN4CCCC4)cc3)c3ccccc32)cc1`, for which the growth was 65.2% (inactive).

`C[C@@H](c1ccc2c(c1)[nH]c1ccc(Cl)cc12)c1nc2ccccc2[nH]1`: the growth was 105% (inactive).

Turning to `c1ccc(-c2cn3ccnc3c(-c3ccc4ncn(C5CCCCC5)c4c3)n2)cc1`, the growth was 55% (inactive).

Consider `C[C@@H](c1ccc2c(c1)[nH]c1ccc(Cl)cc12)c1nc2ccc(Cl)cc2[nH]1`, for which the growth was 101% (inactive).

In the case of `COc1cc(CNC(=O)CCCC/C=C/C(C)C)ccc1OCc1nnc(Nc2ccccc2F)o1`, the growth was 68.8% (inactive).

On to `Cc1c(CN(C)C)cc(C(C)C)cc1C(C)C`, for which the growth was 112% (inactive).

On to `O=S(=O)(O)c1ccc2c(c1)Sc1cc(S(=O)(=O)O)ccc1O2`, for which the growth is 116% (inactive).

With `COc1ccc(Cn2cc3c(c2-c2ccccc2)CCc2cnoc2-3)cc1N`, the growth was 15.2% (inactive).

As to `COc1ccc(/C=C(/C(=O)N2CCN(c3ccc(C)cc3)CC2)c2cc(OC)c(OC)c(OC)c2)cc1N`, the growth was 55.2% (inactive).

As to `C=CCN(C)C`, the growth is 111% (inactive).

In the case of `CCNc1nnc(COc2ccc(CNC(=O)CCCC/C=C/C(C)C)cc2OC)o1`, the growth is 120% (inactive).

`COc1ccc2oc(=O)cc(CN3C(=O)S/C(=C\c4ccc(Cl)cc4)C3=O)c2c1`: the growth is 116% (inactive).

Take `CC(C)OC(=O)Nn1cnc2ccccc21`: the growth is 108% (inactive).

On to `COc1ccc(Cn2cc3c(c2-c2ccc(OC)cc2)CCc2cnoc2-3)cc1`, for which the growth is -1.78% (active).

In the case of `COc1cc(Cn2ccc3c2-c2oncc2CC3)cc(OC)c1`, the growth is 54.6% (inactive).

Take `COc1cccc(Cn2cc3c(c2)-c2oncc2CC3)c1`: the growth was 8.73% (active).

`COc1ccc(C2=C/C(=C\c3ccc(Cl)cc3)C(=O)NN2C(=S)NN)cc1`: the growth is 105% (inactive).

Take `COc1ccc(Cn2cc3c(c2)-c2oncc2CC3)cc1OC`: the growth was 9.09% (active).

Take `COc1ccccc1Nc1nnc(COc2ccc(CNC(=O)CCCC/C=C/C(C)C)cc2OC)o1`: the growth was 103% (inactive).

Take `N=c1c2c(=O)n3c(nc2nc2sc4ccc(Cl)cc4n12)-c1ccccc1Sc1ccccc1-3`: the growth was 38.2% (inactive).

As for `CCCC(=O)NNc1[nH]c(-c2cc(OC)c(OC)c(OC)c2)cc1C(=O)OCC`, the growth is 105% (inactive).

Take `COc1ccc(Cn2cc3c(c2-c2ccc(O)cc2)CCc2cnoc2-3)cc1`: the growth was 6.55% (active).

Take `COc1ccc(OC)c(Cn2cc3c(c2-c2ccccc2)CCc2cnoc2-3)c1`: the growth was 80% (inactive).

Take `CCCCCCCCCCCCCCCCCC1=NCCN1CS(=O)(=O)O`: the growth was 69.9% (inactive).
